According to ChEMBL document CHEMBL3433997, “St. Jude Leishmania screening dataset” (2016):

Experiments:
Type in all cases: functional
[1] = target: Solute carrier family 2, facilitated glucose transporter member 1 (Homo sapiens) (UniProt P11166); assay: ST_JUDE_LEISH: Cytotoxicity at 2uM final concentration against transgenic Leishmania Mexicana promastigotes LmGLUT1 that are glucose transport deficient and complemented with the human glucose transporter GLUT1. Activity is measured by DNA content using SYBR green in vitro
[2] = target: Hexose transporter 1 (Plasmodium falciparum) (UniProt O97467); assay: ST_JUDE_LEISH: Cytotoxicity at 2uM final concentration against transgenic Leishmania Mexicana promastigotes LmPfHT that are glucose transport deficient and complemented with the Plasmodium falciparum hexose transporter. Activity is measured by DNA content using SYBR green in vitro
[3] = target: Glucose transporter (Leishmania mexicana) (UniProt O61059); assay: ST_JUDE_LEISH: Cytotoxicity at 2uM final concentration against transgenic Leishmania Mexicana promastigotes LmGT2 that are glucose transport deficient and complemented with the L. Mexicana glucose transporter 2. Activity is measured by DNA content using SYBR green in vitro

Sequence of Solute carrier family 2, facilitated glucose transporter member 1 (Homo sapiens) (P11166 whole entry): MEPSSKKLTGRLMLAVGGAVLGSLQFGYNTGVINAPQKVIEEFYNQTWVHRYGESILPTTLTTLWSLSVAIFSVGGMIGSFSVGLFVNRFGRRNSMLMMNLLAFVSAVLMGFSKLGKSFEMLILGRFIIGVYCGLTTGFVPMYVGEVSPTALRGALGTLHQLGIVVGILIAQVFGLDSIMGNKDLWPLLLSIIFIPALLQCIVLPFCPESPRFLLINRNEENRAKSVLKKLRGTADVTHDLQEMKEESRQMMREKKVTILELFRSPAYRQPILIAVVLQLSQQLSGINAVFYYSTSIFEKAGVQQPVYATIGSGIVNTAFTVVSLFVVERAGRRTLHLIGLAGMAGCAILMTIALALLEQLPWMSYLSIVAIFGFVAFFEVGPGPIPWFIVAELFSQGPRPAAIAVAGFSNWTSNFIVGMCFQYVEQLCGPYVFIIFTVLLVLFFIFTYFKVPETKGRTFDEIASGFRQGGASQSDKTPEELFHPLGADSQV

Row | SMILES | inhibition [1] | inhibition [2] | inhibition [3]
1 | COc1ccc2ncc(C#N)c(CCN3C[C@H](CNCc4ccccc4)[C@H](O)C3)c2n1 | 3.18% | 3.76% | 2.91%
2 | COc1ccc2[nH]cc(C3CCN(CCC4CCN(C(=O)/C=C/c5ccc(Cl)c(Cl)c5)CC4)CC3)c2c1 | 2.88% | 1.24% | 1.93%
3 | COc1cc(CN2CCC(CO)(Cc3cccc(C(F)(F)F)c3)CC2)c(Cl)cc1O | 0.06% | -1.69% | -0.81%
4 | CN(C)CCCSc1ccccc1NC(=O)C=Cc1ccccc1 | 5.73% | 7.21% | 6.85%
5 | CCCCCCOc1ccccc1C(=O)NCCOc1ccc(Cl)cc1 | 3.58% | -1.45% | -1.97%
6 | COc1ccc2nccc(NC(=O)C3(O)CCC(NCc4ccc5c(c4)NCCS5)CC3)c2n1 (stereo not given) | 15% | 22.5% | 7.11%
7 | Cc1cccc2nc(-c3ccc(-c4ccc(NC(=O)Nc5ccc(Cl)cc5)cc4)s3)[nH]c12 | 1.01% | 1.2% | 0.32%
8 | CCN(CC)CC#Cc1ccc2[nH]c(C)c(Cl)c(=O)c2c1 | 3.66% | 3.51% | 4.12%
9 | Cc1ccccc1CN1CCCN(Cc2ccc(C(=O)Nc3ccc(C(C)(C)C)cc3)cc2)CC1 | 6.33% | 3.39% | 3.55%
10 | CCn1c(-c2nonc2N)nc2c(-c3cccc(NC(=O)Nc4cccc(C#N)c4)c3)ncc(OCCCN)c21 | 4.72% | 2.23% | 2.66%
11 | O=C(Nc1ccc(Cl)cc1)Nc1ccc2nonc2c1 | 0.79% | 1.43% | 0.9%
12 | CN(C)CCNCc1ccc(-c2ccc3c(Nc4ccc(Cl)cc4F)ccnc3c2)o1 | 1.23% | 0.82% | -1.76%
13 | C=CCOC(=O)N1CCC(CNCc2ccc(-c3cccc(-c4nc5ccccc5[nH]4)c3)cc2)C1 (stereo not given) | 3.24% | 1.73% | 3.33%
14 | CC(=O)N[C@H](C(=O)Nc1ccc(-c2ccc(-c3nc4cc(C(F)(F)F)ccc4[nH]3)cc2)cc1)C(C)C | 4.54% | 3.08% | 0.17%
15 | c1nc2nc3c(c(Nc4ccc5c(c4)CCC5)n2n1)CCC3 | 3.23% | -0.85% | 1.24%
16 | Cc1cccc2nc(-c3cccc(-c4ccc(NC(=O)C(=O)c5cccn5C)cc4)c3)[nH]c12 | 2.86% | 0.6% | -2.97%
17 | O=C(/C=C/c1ccc(Cl)cc1)Nc1ccc2nc(CN3CCCC3)ccc2c1 | 5.3% | 6.73% | 5.54%
18 | Oc1ccccc1CCNC1CCc2ccccc2C1 (stereo not given) | 4.4% | 5.27% | 6.05%

Row | SMILES | inhibition [1] | inhibition [2] | inhibition [3]
19 | C=CCc1cc(Cc2cnc(N)nc2N)c2ccc(C)nc2c1OC | 8.65% | 6.7% | 5.13%
20 | COc1ccc(C(=O)Cn2nc(-c3ccc(Cl)cc3)ccc2=O)c(OC)c1 | 1.41% | 1.16% | 0.37%
21 | O=C(Cn1c(CCc2cccc(F)c2F)nc(=O)c2cccnc21)N(Cc1ccc(-c2ccc(C(F)(F)F)cc2)cc1)C1CCN(C2CCSCC2)CC1 | 3.24% | 4.36% | 0.42%
22 | Cc1cc(N)nc2ccc(-c3cccc(CN)c3)cc12 | 0.78% | 0.76% | -2.14%
23 | CC(C)CCN1CCCN(Cc2cccc(NC(=O)c3ccc(Cl)c(Cl)c3)c2)CC1 | -1.69% | -1.38% | -3.74%
24 | CC(CN(C)C)C(=O)Nc1ccc(-c2ccc(-c3nc4ccccc4[nH]3)s2)cc1 (stereo not given) | 2.59% | 3.52% | 6.24%
25 | COc1ccc(OC)c(Cc2c(C)nc3nc(N)nc(N)c3c2C)c1 | -0.27% | 0.88% | -3.07%
26 | Cc1nc(C)c(-c2ccc(Br)cc2)c(O)c1Br | -0.12% | -1.35% | -2.85%
27 | N=C(N)CCN(Cc1ccccc1)c1ccc(Cl)cc1 | -1.51% | -1.28% | -1.35%
28 | FC(F)(F)c1ccc2c(NCCNc3ccnc4cc(C(F)(F)F)ccc34)ccnc2c1 | 2.33% | 0.31% | 0.92%
29 | COc1ccc2nccc([C@@H](O)CN3CCC(NCc4nc5ccc(F)cc5[nH]4)CC3)c2c1 | 2.34% | 1.93% | 2.2%
30 | CN1CCC(N2CCN(Cc3cccc(-c4ccc(-c5nc6cc(F)ccc6[nH]5)cc4)c3)CC2)CC1 | 2.43% | 3.05% | 2.66%
31 | COc1ccc2ncc(OC)c(CCN3CC[C@@H](NCc4ccc5c(n4)NC(=O)CS5)[C@H](O)C3)c2n1 | 1.21% | 1.17% | -0.86%
32 | COc1ccc(CC(=O)NC(CCN2CCC3(CCc4ccccc43)CC2)c2ccc(Cl)c(Cl)c2)cc1 (stereo not given) | 0.25% | -0.66% | -0.93%
33 | CCCCCN1CCCCC(NS(=O)(=O)c2ccc(C(=O)Nc3cccc(C(F)(F)F)c3)cc2)C1 (stereo not given) | 6.68% | 5.05% | 3.25%
34 | Cc1cc(NC(=O)c2cccs2)ccc1OC1CCN(Cc2ccc(C#N)cc2)C1 (stereo not given) | 2.86% | 4.23% | 3.26%
35 | CNc1ccc(CNCc2cccc(-c3ccc(-c4nc5cc(C(F)(F)F)ccc5[nH]4)cc3)c2)cc1 | -1.26% | 1.48% | 1.39%
